# The whole screen tested about 310,000 compounds, of which about 14,000 (4.5%) showed an effect of 50% or more. The effect is printed as a negative number. The sample as a whole holds a higher share of strong results than the screen did.
# Target: human ether-à-go-go-related gene (hERG) potassium channel (human, UniProt Q12809)
# Experiment: primary screen, population patch clamp on CHO cells stably expressing hERG; higher = less effect of the substance
# 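Note: peak tail current of the secondary pulse compared with the same well before compound.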
# Chain of human ether-à-go-go-related gene (hERG) potassium channel (Q12809 whole entry, looked up): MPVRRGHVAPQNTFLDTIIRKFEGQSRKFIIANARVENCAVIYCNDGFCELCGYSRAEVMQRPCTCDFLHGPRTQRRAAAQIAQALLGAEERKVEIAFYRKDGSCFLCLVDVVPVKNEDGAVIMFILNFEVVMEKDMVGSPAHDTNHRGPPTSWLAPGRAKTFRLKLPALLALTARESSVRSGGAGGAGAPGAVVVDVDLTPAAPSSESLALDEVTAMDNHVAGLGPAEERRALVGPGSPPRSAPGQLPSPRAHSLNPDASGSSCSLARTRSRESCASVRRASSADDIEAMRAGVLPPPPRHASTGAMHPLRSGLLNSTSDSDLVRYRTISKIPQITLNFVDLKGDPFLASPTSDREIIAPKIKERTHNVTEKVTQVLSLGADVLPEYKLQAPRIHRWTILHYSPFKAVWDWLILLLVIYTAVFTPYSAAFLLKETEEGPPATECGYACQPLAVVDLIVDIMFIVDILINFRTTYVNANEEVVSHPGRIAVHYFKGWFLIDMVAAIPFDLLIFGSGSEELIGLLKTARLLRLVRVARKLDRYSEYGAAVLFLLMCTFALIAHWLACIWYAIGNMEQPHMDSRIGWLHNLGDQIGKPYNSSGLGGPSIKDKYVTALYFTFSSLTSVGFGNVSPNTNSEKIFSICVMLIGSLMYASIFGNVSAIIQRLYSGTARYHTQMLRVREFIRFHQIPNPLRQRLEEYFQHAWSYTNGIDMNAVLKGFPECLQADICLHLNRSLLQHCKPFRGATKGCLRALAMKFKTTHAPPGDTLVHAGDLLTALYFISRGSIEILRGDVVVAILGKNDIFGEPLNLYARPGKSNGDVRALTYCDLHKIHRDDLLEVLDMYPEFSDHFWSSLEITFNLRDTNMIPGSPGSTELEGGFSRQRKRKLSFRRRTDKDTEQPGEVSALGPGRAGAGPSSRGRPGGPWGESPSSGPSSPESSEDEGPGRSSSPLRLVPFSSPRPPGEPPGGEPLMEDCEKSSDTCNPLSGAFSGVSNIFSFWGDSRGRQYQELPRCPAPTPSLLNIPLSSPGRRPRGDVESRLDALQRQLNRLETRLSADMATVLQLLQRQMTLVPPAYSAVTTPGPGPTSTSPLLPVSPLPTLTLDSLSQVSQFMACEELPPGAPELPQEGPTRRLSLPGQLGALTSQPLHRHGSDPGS
row,SMILES,"hERG current change (%, negative = inhibition) at 10uM"
1,COc1cc(C)c(S(=O)(=O)NOCc2ccc([N+](=O)[O-])cc2)c(C)c1C,8.43%
2,S=C(NCCCc1ccccc1)Nc1ccccc1Cl,2.38%
3,N/C(Cc1ccc([N+](=O)[O-])cc1)=N\OC(=O)c1ccc(Br)cc1,-41.5%
4,CC(=O)Nc1ccc(NC(=O)c2cc([N+](=O)[O-])cc([N+](=O)[O-])c2)cc1,22.5%
5,CCOC(=O)c1[nH]c2ccccc2c1N=CN(C)C,-28.9%
6,CCN(CC)CC(=O)Nc1nc(-c2ccc(Cl)cc2)cs1,-35.8%
7,Brc1cccc(OCCN2CCOCC2)c1.O=C(O)C(=O)O,19%
8,O=C(C1CCOCC1)N1CCC(CO)(CCc2ccccc2)CC1,5.29%
9,CCOC(=O)COn1c(=O)c(=O)n(OC)c2ccccc21,17.8%
10,Cc1ccc2c(COC(=O)c3ccc(NC(=O)CC#N)cc3)cc(=O)oc2c1C,3.63%
11,CCOc1cc(/C=N\NC(=O)CC(=O)NCCc2ccccc2)ccc1O,1.94%
12,N=C1c2ccccc2CN1c1ccc(S(=O)(=O)N2CCCCC2)cc1,-62.5%
13,CC1(C)Cc2ccccc2-c2nnc(SCC(=O)Nc3nc4ccccc4s3)n21,-74.4%
14,CC(CCN1CCOCC1)c1ccccc1 (centres unmarked),21.9%
15,C=CCn1c(C2CC(=O)N(c3ccc(C)cc3)C2)nc2ccccc21 (centres unmarked),-58.4%
16,O=C(NCc1cccnc1)Nc1cccc(F)c1,7.53%
17,CC(NC(=O)c1cc(S(=O)(=O)N2CCCC2)ccc1Cl)c1ccccn1 (centres unmarked),18.1%
18,O=C(CSc1nnc(CNc2ccc(F)cc2)o1)N1CCN(C(=O)c2ccco2)CC1,-50.8%
19,CN1CCN(c2ccc(C(N)=O)cc2N)CC1,6.81%
20,COc1ccc(C2=NS(=O)(=O)N(C)C(C(=O)NC3CCCC3)=C2)cc1,2.43%
21,C=CCc1ccc(OCC(O)CO)c(OC)c1 (centres unmarked),11.6%
22,CCOC(=O)C1CCCCN1S(=O)(=O)c1cc2c(cc1C)NC(=O)CO2 (centres unmarked),-19.8%

row,SMILES,"hERG current change (%, negative = inhibition) at 10uM"
1,CC(=O)N1CCN(CC(=O)Nc2ccccc2Sc2ccccc2)CC1,-59.5%
2,Fc1ccc(OCCOCCN2CCCC2)cc1,-12.6%
3,CCOc1ccccc1NC(=O)NNS(=O)(=O)c1cc(C)ccc1C,6.71%
4,CC1CN(C(=O)C(C)OC(=O)c2ccc3ncsc3c2)CC(C)O1 (centres unmarked),20.1%
5,O=C(/C=C/c1ccco1)Nc1ccc2nc3n(c(=O)c2c1)CCCC3,-8.17%
6,COc1cccc(C(=O)NCCSCc2ccccc2Cl)c1,-53.2%
7,O=C(NCc1ccc2c(c1)OCO2)c1ccc(Br)cc1,-19.8%
8,O=C(CCN1CCN(C/C=C/c2ccccc2)CC1)Nc1ccccc1,-74.9%
9,CCCOC(=O)c1ccc(Oc2c(-c3ccc(O)cc3O)n[nH]c2C)cc1,-2.68%
10,CC(NC(=O)CN1CCN(CC(=O)Nc2ccccc2Cl)CC1)c1ccc(Br)cc1 (centres unmarked),-75.1%
11,CC(C)(C)C(=O)Nc1sc2c(c1C#N)CCCCC2,2.28%
12,O=C(c1cccs1)N1CCN(Cc2ccc3c(c2)OCO3)CC1,-15.7%
13,CC(C)c1ccc2oc(=O)cc(CN3CCCCC3)c2c1,-12.8%
14,COc1ccc(NC(=O)CN(C)C(=O)CCC2CCCC2)cc1,5.49%
15,CCOC(=O)C1=C(C)Nc2ncnn2C1/C=C/c1ccccc1 (centres unmarked),-2.68%
16,Cc1ccnc(NC(=O)CC(c2ccccc2)c2ccccc2)n1,30.5%
17,CCN(CC)CCCN=C(C)c1c(O)n(C2CCCCC2)c(=O)[nH]c1=O,-48.7%
18,CCC(=NCCc1c[nH]c2ccccc12)c1c(O)n(C)c(=O)n(C)c1=O,-10.8%
19,Cl.OCCN1CCN(CC/C=C2/c3ccccc3Sc3ccc(C(F)(F)F)cc32)CC1,-47.1%
20,CCOC(=O)C1=NN(C(=O)c2ccc(OC)cc2)C(O)(c2ccc(Cl)cc2)C1 (centres unmarked),-75.5%
21,Cc1cc(Cl)ccc1Oc1ncnc2oc(-c3ccccc3)cc12,-0.172%
22,CCOC(=O)/C=C1\SCC(=O)N1CC(=O)NC(C)c1ccccc1 (centres unmarked),-15.2%
